The list is not random: actives were taken first. Their share in the collection is about 10%.
CtBP-E1A blk: inhibitors of CtBP/E1A interaction; AlphaScreen GST-E1A/His-CtBP binding, 1536-well; active compounds read low; activity change, % (test concentration not listed); actives 0.49% (n = 340,000); AID 651724; in the data active means activity change below about -65%; inconclusive means mostly about -30% to -63%; further: on the % scale 0 is the no-effect control and ±100 the full control effect
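In 5 uL wells, 23 nL compound meets equimolar GST-E1A and His-CtBP (5X stock 125 nM each) for 2 h, 37 °C. Beads (5X, 50 ug/mL) then 1 h, 37 °C, dark.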
BAZ2B inh: inhibitors of human BAZ2B bromodomain; Q9UIF8; AlphaScreen BAZ2B-H3K14Ac peptide displacement; Potency, µM (series often up to 114 µM), inactives show at the top dose activity change, negative = inhibition, hits mostly inhibitors; actives 4.4% (n = 360,000); AID 504333; further: potency means the concentration at half of the fitted maximal effect; on the % scale 0 is the no-effect control and ±100 the full control effect; nearly all actives have a fitted effect of over 60% in size
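Complex of BAZ2B and biotin-H3K14Ac (50 nM apiece) forms over 30 min at RT, then faces library compounds up to 110 uM for another 30 min; AlphaScreen beads added, 20 min dark incubation, luminescence read.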
JMJD2A Tudor inh: JMJD2A Tudor domain (human) inhibition | AID 504339 | AlphaScreen JMJD2A-Tudor / H3K4me3 peptide binding | O75164 | Potency, µM (series often up to 114 µM), for the others: at the top dose activity change, negative = inhibition, usual class: inhibitors | actives 4.4% (n = 390,000); further: potency means the concentration at half of the fitted maximal effect; on the % scale 0 is the no-effect control and ±100 the full control effect; nearly all actives have a fitted effect of over 50% in size
G9a inh: inhibitors of human histone lysine methyltransferase G9a. Q96KQ7. Potency, µM (highest dose often 102 µM), for inactives: at the highest dose activity, negative = inhibition, most hits filed as inhibitors. G9a H3K9 monomethylation, AlphaScreen, 2 h. actives 8.8% (n = 350,000); further: potency means the concentration at half of the fitted maximal effect; on the % scale 0 is the no-effect control and ±100 the full control effect; nearly all actives have a fitted effect of over 75% in size
Target sequence (Q96KQ7 913-1193 limits assumed): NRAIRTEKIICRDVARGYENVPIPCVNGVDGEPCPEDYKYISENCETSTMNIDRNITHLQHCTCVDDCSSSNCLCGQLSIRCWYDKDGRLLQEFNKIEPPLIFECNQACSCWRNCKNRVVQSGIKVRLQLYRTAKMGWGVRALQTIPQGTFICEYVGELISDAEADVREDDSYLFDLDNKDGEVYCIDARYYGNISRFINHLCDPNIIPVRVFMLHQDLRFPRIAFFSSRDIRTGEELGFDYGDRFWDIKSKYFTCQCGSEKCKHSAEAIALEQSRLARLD
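Methyltransferase reactions run at room temperature for 2 h (20 nM enzyme, 500 nM biotin-H3K9 peptide, 20 uM SAM) after a 15 min compound preincubation; product detected by AlphaScreen beads and anti-H3K9me1 antibody.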
Six1-Eya2 inh: inhibitors of human Six1/Eya2 interaction; actives 0.56% (n = 360,000); AID 651725; activity change, % (concentration not given with the values); Q15475+O00167; AlphaScreen GST-Six1/His-Eya2 binding, biochemical; active compounds read low; in the data active means activity change below about -65%; inconclusive means mostly about -30% to -63%; further: on the % scale 0 is the no-effect control and ±100 the full control effect
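AlphaScreen luminescence read after one hour at 37 °C in darkness. Pin-transferred compounds met GST-Six1 and His-Eya2 protein (5X stock 250 nM/500 nM) plus glutathione donor and Ni-chelate acceptor beads (5X, 50 ug/mL).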
HP1b binding inh: HP1-beta chromodomain-methylated histone interaction inhibition; P83916; AlphaScreen HP1-beta / biotin-H3K9me3 peptide binding; Potency, µM (series often up to 114 µM), inactives show top-dose activity change, negative = inhibition, hits mostly inhibitors; actives 0.56% (n = 390,000); AID 540317; further: potency means the concentration at half of the fitted maximal effect; nearly all actives have a fitted effect of over 70% in size
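Compound inhibition of the preformed complex between 50 nM HP1-beta and 50 nM biotinylated H3K9me3 peptide was read by AlphaScreen. Buffer was PBS pH 7.4 with 0.01% Tween-20. Incubations ran 30 min at room temperature, with 10 ug/mL donor/acceptor beads.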
Starred values were filed as active, the others as inactive; [ ] = dose if it differs, or a comment. Unless noted, the call rests on the fitted dose curve; in most records, active means well fitted inhibition curve with a large enough effect; inconclusive means small, poorly fitted or top-dose-only effect; inactive means no such curve, though single readings can be large or run the other way.

Results for CCOc1ccc(NC(=O)c2cc3ccccc3cc2O)cc1 ?
BAZ2B inh: 56µM*; JMJD2A Tudor inh: 79µM*; G9a inh: -40%[12.7 µM]; Six1-Eya2 inh: -3; HP1b binding inh: -8%

Results for CC1CC(C)CN(S(=O)(=O)c2ccc(C(C)(C)C)cc2)C1 (centres undefined) ?
CtBP-E1A blk: 2; BAZ2B inh: 8%; JMJD2A Tudor inh: 6%; G9a inh: inconclusive; Six1-Eya2 inh: -1; HP1b binding inh: 39%

What do the screens show for `CCOc1ccc2ncc(S(=O)(=O)c3ccccc3)c(N3CCN(c4ccc(OC)cc4)CC3)c2c1`?
CtBP-E1A blk: -16; BAZ2B inh: 10µM*; JMJD2A Tudor inh: inconclusive; G9a inh: inconclusive; Six1-Eya2 inh: -18; HP1b binding inh: inconclusive

What do the screens show for `C[C@H]1[C@@H](OC(=O)CCC(=O)O)OC2OC3(C)CC[C@H]4[C@H](C)CC[C@@H]1[C@@]24OO3` (some centres undefined)?
G9a inh: -10%[12.7 µM]

How did COc1ccc(NC(=S)NC(=O)/C=C/c2ccco2)cc1 do in these assays?
CtBP-E1A blk: -11; BAZ2B inh: inconclusive; JMJD2A Tudor inh: -15%; G9a inh: 22µM*; Six1-Eya2 inh: -10; HP1b binding inh: 3%

What do the screens show for `O=C(O)C1CCC(=O)N1C1c2ccccc2Oc2ccccc21` (centres undefined)?
CtBP-E1A blk: 6; BAZ2B inh: -5%; JMJD2A Tudor inh: -13%; G9a inh: -9%; Six1-Eya2 inh: 6; HP1b binding inh: 35%

How did COc1cc(CNCc2ccc(SC)cc2)cc(OC)c1 do in these assays?
CtBP-E1A blk: -2; BAZ2B inh: inconclusive; JMJD2A Tudor inh: 1.4µM*; G9a inh: 22µM*; Six1-Eya2 inh: 2; HP1b binding inh: inconclusive

High-throughput results (PubChem BioAssay)
